This note sets out measurements from PubChem BioAssay (NCATS).

SMILES strings stand for the structures. Records with an inconclusive call do not appear. Where a call stands in place of a potency, no number is given. Calls of active or inactive are those of the source. Unless noted, calls follow the shape of the dose curve; as a rule, active = well fitted curve in the direction sought with a large enough effect; inconclusive = small, poorly fitted or top-dose-only effect, or another doubt; inactive = no such curve, though single readings can be large; an effect the other way counts as inactive or inconclusive.

The target in experiment [1] is ATP-dependent 6-phosphofructokinase (Trypanosoma brucei brucei) (UniProt O15648). As to the kind of experiment: qHTS Assay to Find Inhibitors of T. brucei phosphofructokinase: hit validation (AID 492961).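 Also: luminescence reports ADP formed as PFK phosphorylates fructose-6-phosphate with ATP.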 To be noted: T. brucei PFK, ADP-Glo luminescence; series mostly up to 51.4 µM. In short, it runs like this:
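Inhibition of parasite PFK is measured as reduced ADP formation, quantified via luciferase after ATP depletion. Assay used 0.1 mM ATP, 0.5 mM F6P, 1.25 nM enzyme, 45 min incubation.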
(In general: Quantitative high-throughput screening tests each substance at several concentrations.)

Experiment [2] concerns the target Ubiquitin carboxyl-terminal hydrolase 1 (Homo sapiens) (UniProt O94782). As to the kind of experiment: Inhibitors of USP1/UAF1: Pilot qHTS (AID 504865).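 Also: rhodamine fluorescence freed from ubiquitin-rhodamine substrate followed over time; top concentration of the series differs between compounds; nearly all actives have a fitted effect of over 35% in size.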 To be noted: purified USP1/UAF1, Ub-rhodamine cleavage fluorescence; series mostly up to 114 µM. The method in brief:
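USP1/UAF1 complex at 1 nM preincubated 15 min at room temperature with compound, then Ub-Rho substrate added at 150 nM final. Fluorescence (480/540 nm) read kinetically in 50 mM HEPES pH 7.8, 0.5 mM EDTA, 1 mM TCEP, 0.1 mg/ml BSA, 0.01% Tween-20.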

Experiment [3] deals with D(1A) dopamine receptor (Homo sapiens) (UniProt P21728). In words: HTS Assay for Allosteric Agonists of the Human D1 Dopamine Receptor: Primary Screen for Agonists (AID 488981). To be noted: Inducible HEK293 T-REx D1 cells, calcium-flux fluorescence, 180 s kinetic; series mostly up to 41.8 µM. In short, it runs like this:
(§1)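 Tetracycline-induced HEK293 Trex D1 cells with forced coupling to calcium, loaded with no-wash calcium dye; kinetic fluorescence read 180 s after compound addition for agonism, then a further 180 s after an EC20 dopamine challenge for potentiation.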

For experiment [4] the target is unchanged. As to the kind of experiment: HTS Assay for Allosteric Agonists of the Human D1 Dopamine Receptor: Primary Screen for Potentiators (AID 488982). To be noted: HEK293 T-REx D1 inducible cells, calcium flux, kinetic fluorescence; series mostly up to 8.37 µM. In short, it runs like this:
as §1
(Calcium assays in cells follow changes in intracellular calcium, usually with a dye or a luminescent sensor.)

The nature of experiment [5]: Validation screen for small molecules that induce genotoxicity in human embryonic kidney (HEK293T) cells expressing luciferase-tagged ELG1 (AID 493106). To be noted: luminescence; series mostly up to 46.1 µM. In short, it runs like this: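 qHTS format; 2,000 HEK293T ELG1-luc cells/well; 23 nL compound via pin tool; 16 hr, 37 °C/5% CO2; ONE-Glo, 30 min RT; luminescence read.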

Experiment [6] concerns the target ATPase family AAA domain-containing protein 5 (Homo sapiens) (UniProt Q96QE3). As to the kind of experiment: Validation screen for small molecules that inhibit ELG1-dependent DNA repair in human embryonic kidney (HEK293T) cells expressing luciferase-tagged ELG1 (AID 493107).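 Also: cells co-treated with the DNA-damaging agent 5-fluorouridine alongside compound; inhibitors lower the ELG1-luciferase luminescence signal; nearly all actives have a fitted effect of over 70% in size.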 To be noted: HEK293T ELG1-luciferase level, luminescence, 5-fluorouridine co-treatment, 16 h; series mostly up to 46.1 µM. In short, it runs like this: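 ELG1-luciferase HEK293T reporter; 5-fluorouridine + compound/DMSO, 16 hr, 37 °C, 5% CO2; ONE-Glo 30 min RT; luminescence read, qHTS format.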

Experiment [7] in a line: Nrf2 qHTS screen for inhibitors: Validation (AID 493153; active = well fitted inhibition curve with a large enough effect in the main read-out, with a control signal flat, not every such curve was filed as active). To be noted: A549 ARE-Fluc reporter, 18-24 h; Potency: luciferase luminescence; viability change: measured here: cytotoxicity max response; luciferase luminescence, at 46.1 µM (top of the series). In short, it runs like this: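 Concentration-response test in A549 ARE_Fluc reporter cells (5% FBS OPTI-MEM), compound exposure 18-24 h at 37°C, 5% CO2. Cell viability measured first by CellTiter-Fluor fluorescence; ARE-driven luciferase luminescence then measured as Nrf2 activity.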

The target in experiment [8] is Phosphoglycerate kinase, glycosomal (Trypanosoma brucei brucei) (UniProt P07378). In words: qHTS Validation Assay to Find Inhibitors of Phosphoglycerate Kinase (AID 504547). To be noted: enzymatic PGK inhibition, coupled luminescence read-out; series mostly up to 57.5 µM. In short, it runs like this: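 Compounds are pinned into the substrate/PGK mixture, and GAPDH (100nM final) is added to start the reaction by producing 1,3-BPG. After 60 minutes at room temperature, Kinase-Glo Plus is added and luminescence is measured 10 minutes later.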

The nature of experiment [9]: Inducers of the Endoplasmic Reticulum Stress Response (ERSR) in human glioma: Validation (AID 504836). To be noted: human glioma cells, ER stress response reporter; series mostly up to 38.3 µM. In short, it runs like this: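 Stably transfected U87-MG glioma cells carrying a GRP78-based luciferase sensor; 16 h compound incubation. Luminescence end-point read 10 min after Bright-Glo addition at room temperature.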

For experiment [10], the target named is D(1A) dopamine receptor (Homo sapiens) (UniProt P21728). As to the kind of experiment: HTS Assay for Allosteric Agonists of the Human D1 Dopamine Receptor: Primary Screen for Antagonists (AID 488983).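 Also: calcium flux response to an EC80 dopamine challenge measured with no-wash dye; potency is read from the fitted curve at half-maximal effect; nearly all actives have a fitted effect of over 65% in size.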 To be noted: D1 receptor cell assay, antagonist mode, qHTS titration; series mostly up to 41.8 µM. The method in brief: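 Calcium flux readout, no-wash dye, inducible HEK293 T-REx D1 line (force-coupled). Compound added after 10 s baseline, 180 s kinetic read; then dopamine at EC80, further 180 s read.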

Experiment [11] deals with Estrogen receptor (Homo sapiens) (UniProt P03372). As to the kind of experiment: qHTS assay for small molecule agonists of estrogen receptor alpha signaling (AID 588514; calls by dose curve; also: nearly all actives have a fitted effect of over 70% in size). To be noted: ER-alpha-UAS-bla HEK293, beta-lactamase ratio, 18 h; series mostly up to 76.8 µM. In short, it runs like this:
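Read-out: CCF4 fluorescence from a beta-lactamase reporter in ER-alpha-UAS-bla HEK 293 cells after 18 hrs of compound exposure at 37 C. Normalized to 20 nM 17-beta-estradiol (100%) and DMSO (0%).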

Chain of D(1A) dopamine receptor (Homo sapiens) (P21728 whole entry, looked up): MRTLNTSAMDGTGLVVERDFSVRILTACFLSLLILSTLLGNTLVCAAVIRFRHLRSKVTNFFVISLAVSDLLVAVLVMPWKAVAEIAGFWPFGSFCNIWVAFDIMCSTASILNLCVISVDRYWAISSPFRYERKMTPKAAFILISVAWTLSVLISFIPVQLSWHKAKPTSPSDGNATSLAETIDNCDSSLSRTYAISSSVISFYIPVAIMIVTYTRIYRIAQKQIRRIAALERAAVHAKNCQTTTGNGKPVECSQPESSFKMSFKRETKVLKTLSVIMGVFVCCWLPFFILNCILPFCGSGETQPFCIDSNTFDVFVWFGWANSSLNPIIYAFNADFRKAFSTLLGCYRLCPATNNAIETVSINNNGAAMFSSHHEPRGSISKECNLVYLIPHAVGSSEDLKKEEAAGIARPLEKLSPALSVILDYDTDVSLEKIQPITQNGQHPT
Chain of Ubiquitin carboxyl-terminal hydrolase 1 (Homo sapiens) (O94782 whole entry, looked up): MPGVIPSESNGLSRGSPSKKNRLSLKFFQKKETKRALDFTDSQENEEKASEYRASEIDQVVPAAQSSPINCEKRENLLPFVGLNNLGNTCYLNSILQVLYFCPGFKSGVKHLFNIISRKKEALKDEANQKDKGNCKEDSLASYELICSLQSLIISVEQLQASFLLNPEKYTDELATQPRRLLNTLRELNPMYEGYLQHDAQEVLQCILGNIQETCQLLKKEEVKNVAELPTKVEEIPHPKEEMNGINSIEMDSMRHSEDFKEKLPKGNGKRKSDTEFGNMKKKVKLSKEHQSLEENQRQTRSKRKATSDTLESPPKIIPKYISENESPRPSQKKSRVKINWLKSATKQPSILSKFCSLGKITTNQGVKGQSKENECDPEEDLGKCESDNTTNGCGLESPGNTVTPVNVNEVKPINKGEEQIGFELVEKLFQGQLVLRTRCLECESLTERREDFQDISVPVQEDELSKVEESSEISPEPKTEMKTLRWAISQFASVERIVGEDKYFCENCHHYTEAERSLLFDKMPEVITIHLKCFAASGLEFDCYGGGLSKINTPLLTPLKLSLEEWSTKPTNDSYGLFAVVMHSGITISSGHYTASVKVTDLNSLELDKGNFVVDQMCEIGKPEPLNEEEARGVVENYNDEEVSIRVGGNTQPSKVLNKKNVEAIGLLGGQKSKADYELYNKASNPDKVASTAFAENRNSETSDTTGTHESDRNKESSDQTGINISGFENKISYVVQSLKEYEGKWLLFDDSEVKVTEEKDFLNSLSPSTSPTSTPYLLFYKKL
Chain of ATP-dependent 6-phosphofructokinase (Trypanosoma brucei brucei) (O15648 whole entry, looked up): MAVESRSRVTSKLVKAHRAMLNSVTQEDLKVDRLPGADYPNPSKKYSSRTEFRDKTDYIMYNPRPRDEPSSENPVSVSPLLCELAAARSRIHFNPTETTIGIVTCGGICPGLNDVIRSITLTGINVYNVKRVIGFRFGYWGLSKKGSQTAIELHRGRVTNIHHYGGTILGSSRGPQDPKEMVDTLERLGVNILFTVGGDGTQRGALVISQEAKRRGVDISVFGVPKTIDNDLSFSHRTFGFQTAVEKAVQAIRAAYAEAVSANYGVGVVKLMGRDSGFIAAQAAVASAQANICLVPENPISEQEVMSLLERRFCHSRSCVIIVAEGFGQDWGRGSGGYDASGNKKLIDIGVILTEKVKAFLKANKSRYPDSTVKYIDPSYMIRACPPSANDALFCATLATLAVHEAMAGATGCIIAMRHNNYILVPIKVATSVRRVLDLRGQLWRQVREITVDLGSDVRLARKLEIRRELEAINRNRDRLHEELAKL
Chain of Estrogen receptor (Homo sapiens) (P03372 whole entry, looked up): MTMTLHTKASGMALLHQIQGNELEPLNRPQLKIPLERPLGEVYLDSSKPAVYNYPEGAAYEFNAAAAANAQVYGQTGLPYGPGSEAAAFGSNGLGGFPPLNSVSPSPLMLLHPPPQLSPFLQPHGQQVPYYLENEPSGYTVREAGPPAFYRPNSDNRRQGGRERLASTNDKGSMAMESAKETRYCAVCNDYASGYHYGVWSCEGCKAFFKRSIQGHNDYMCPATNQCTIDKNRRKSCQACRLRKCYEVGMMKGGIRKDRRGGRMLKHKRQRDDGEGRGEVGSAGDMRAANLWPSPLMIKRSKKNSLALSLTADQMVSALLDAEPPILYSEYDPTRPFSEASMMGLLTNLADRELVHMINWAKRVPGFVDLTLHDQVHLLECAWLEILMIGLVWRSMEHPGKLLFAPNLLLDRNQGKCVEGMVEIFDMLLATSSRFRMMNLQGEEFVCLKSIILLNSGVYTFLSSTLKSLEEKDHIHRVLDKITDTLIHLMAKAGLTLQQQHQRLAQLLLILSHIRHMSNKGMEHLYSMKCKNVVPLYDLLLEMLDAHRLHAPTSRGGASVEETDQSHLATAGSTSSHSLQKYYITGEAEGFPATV
Chain of Phosphoglycerate kinase, glycosomal (Trypanosoma brucei brucei) (P07378 whole entry, looked up): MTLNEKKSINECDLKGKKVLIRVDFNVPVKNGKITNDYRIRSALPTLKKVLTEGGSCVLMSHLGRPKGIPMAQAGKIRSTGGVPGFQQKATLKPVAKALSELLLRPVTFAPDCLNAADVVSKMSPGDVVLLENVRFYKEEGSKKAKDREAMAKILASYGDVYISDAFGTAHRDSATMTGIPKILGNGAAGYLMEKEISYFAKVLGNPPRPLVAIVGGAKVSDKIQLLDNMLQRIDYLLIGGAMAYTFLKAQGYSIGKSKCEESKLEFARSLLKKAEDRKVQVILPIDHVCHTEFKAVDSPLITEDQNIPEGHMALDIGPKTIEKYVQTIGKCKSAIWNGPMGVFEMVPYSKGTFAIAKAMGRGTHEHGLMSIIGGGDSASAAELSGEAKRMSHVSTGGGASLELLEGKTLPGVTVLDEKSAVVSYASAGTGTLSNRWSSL
Chain of ATPase family AAA domain-containing protein 5 (Homo sapiens) (Q96QE3 whole entry, looked up, the tested form may be a part): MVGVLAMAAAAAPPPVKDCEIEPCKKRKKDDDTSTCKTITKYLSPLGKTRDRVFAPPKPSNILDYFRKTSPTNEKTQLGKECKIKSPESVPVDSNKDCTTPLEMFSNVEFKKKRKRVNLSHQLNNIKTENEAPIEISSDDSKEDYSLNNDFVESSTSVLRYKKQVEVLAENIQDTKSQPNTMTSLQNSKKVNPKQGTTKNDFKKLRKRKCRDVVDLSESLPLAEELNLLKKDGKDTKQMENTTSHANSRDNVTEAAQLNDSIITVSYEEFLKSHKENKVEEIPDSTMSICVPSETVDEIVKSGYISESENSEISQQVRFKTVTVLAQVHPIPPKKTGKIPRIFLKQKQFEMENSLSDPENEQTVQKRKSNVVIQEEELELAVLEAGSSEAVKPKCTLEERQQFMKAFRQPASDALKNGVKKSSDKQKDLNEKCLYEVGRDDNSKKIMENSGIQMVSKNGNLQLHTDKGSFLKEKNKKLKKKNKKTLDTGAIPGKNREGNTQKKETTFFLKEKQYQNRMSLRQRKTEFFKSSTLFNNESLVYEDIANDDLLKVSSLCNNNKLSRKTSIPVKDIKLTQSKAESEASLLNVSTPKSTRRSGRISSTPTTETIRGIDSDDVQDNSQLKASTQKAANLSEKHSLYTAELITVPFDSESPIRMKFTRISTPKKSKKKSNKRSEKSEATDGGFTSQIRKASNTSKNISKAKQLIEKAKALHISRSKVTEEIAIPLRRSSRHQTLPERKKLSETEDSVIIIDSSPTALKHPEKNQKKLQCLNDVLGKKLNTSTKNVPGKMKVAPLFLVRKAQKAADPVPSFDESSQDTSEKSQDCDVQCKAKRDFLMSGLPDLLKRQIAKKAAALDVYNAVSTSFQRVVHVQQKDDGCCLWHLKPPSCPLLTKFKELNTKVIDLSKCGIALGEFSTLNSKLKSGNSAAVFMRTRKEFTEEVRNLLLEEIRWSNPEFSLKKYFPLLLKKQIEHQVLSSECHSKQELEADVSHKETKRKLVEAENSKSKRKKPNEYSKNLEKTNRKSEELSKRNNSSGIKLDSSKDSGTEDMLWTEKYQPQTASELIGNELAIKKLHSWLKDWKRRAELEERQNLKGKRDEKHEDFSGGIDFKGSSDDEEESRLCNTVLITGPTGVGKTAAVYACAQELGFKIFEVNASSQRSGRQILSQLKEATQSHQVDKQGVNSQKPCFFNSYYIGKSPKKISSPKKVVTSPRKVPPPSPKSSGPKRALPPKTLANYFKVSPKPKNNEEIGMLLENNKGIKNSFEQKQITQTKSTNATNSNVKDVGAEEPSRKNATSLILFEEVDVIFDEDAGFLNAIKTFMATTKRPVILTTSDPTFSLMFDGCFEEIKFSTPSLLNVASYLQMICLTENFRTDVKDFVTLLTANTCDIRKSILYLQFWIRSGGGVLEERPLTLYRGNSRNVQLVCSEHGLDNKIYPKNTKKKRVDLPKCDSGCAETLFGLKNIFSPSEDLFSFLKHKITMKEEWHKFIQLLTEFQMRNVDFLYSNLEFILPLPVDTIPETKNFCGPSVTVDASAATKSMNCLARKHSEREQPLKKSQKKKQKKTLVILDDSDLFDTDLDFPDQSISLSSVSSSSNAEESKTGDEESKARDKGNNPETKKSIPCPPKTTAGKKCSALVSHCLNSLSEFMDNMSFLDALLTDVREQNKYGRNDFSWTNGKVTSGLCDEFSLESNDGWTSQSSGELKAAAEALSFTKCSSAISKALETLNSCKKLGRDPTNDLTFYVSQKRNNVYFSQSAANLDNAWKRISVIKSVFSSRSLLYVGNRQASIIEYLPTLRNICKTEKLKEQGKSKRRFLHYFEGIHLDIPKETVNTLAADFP

For `FC(F)(F)c1cccc(C2=CCN(CCc3ccc4ccccc4c3)CC2)c1`, the result in [1] was inactive.

For `CN1C(=S)CN=C(c2ccccc2)c2cc(Cl)ccc21`, in experiment [1], the molecule was called inactive.

Regarding `CCOC(=O)C1(c2ccccc2)CCN(CCC(C#N)(c2ccccc2)c2ccccc2)CC1`, the result in experiment [1] was inactive.

Regarding `Oc1cccc2cccnc12`, in experiment [1], the molecule was called inactive. In addition, the Potency entry in experiment [2] is “inactive”.

`CC(=O)Nc1cc([As](=O)(O)O)ccc1O`: the result in experiment [1] was inactive. Further, in experiment [2], the Potency result is “inactive”.

In the case of `CC1OC(C)OC(C)O1` (stereo unspecified), the molecule was called inactive in [1]. Besides, the Potency entry in [2] was “inactive”.

With `CN(C)CCc1ccc(O)cc1`, in [1], the molecule was classed as inactive. In experiment [2], the Potency entry was “inactive”.

For the molecule `CC[C@@H](CO)NC(=O)[C@@H]1C=C2c3cccc4c3c(cn4C)C[C@H]2N(C)C1`, the Potency entry in [3], in experiment [4], in experiment [5], in experiment [6], in experiment [7] and in [8] was “inactive” in each case. In [2], the Potency entry was “inactive”. Besides, the molecule was called inactive in experiment [1] and in [9]. Besides, the viability change in experiment [7] is -1.92%.

Turning to `CCC(COC(=O)c1cc(OC)c(OC)c(OC)c1)(c1ccccc1)N(C)C` (stereo unspecified), the molecule was called inactive in experiment [1].

In the case of `CN(C)CCC=C1c2ccccc2CCc2ccccc21`, the Potency entry in experiment [4] and in experiment [2] was “inactive” each time. Further, in [10], the Potency is 1.12 µM (active). Besides, the molecule was called inactive in [9].

Regarding `O=P1(NCCCl)OCCCN1CCCl` (stereo unspecified), the call in [1] was inactive. Also, in experiment [2], the Potency entry was “inactive”.

Consider `Cc1ccc(-c2nc3ccc(C)cn3c2CC(=O)N(C)C)cc1`, for which the molecule was called inactive in experiment [1]. In experiment [2], the Potency entry was “inactive”.

Turning to `CC1NCCOC1c1ccccc1` (stereo unspecified), the molecule was classed as inactive in experiment [1]. In addition, the Potency result in experiment [2] is “inactive”.

`CC(C)C(=O)Nc1ccc([N+](=O)[O-])c(C(F)(F)F)c1`: the Potency result in experiment [4], in experiment [5] and in experiment [11] was “inactive” each time. Besides, in [9], the molecule was classed as inactive.

Consider `COc1ccc(C(=O)c2c(C)n(CCN3CCOCC3)c3ccccc23)cc1`, for which the molecule was called inactive in experiment [1].

Turning to `Oc1cc(Cl)ccc1Oc1ccc(Cl)cc1Cl`, the molecule was called inactive in experiment [1]. For the same molecule, the Potency entry in [2] was “inactive”.

Turning to `C#CCOC(C(=O)OCCN(C)C)(c1ccccc1)c1ccccc1`, the molecule was called inactive in experiment [1]. Further, in [2], the Potency result was “inactive”.
